From PubChem
CCT chaperon mod = High-Throughput Screening for Modulators of Cytosolic Chaperonin Activity | purified chaperonin ATPase assay, HTRF ADP detection, 30 min | activity change, % (concentration not given with the values), hits read low | 0.3% of 360,000 active | AID 651819, 2012; in the data active means activity change below about -30%
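We incubate TRiC, 40 or 20 nM final, with library compounds at 76 uM and 10 uM ATP for 30 min at 37 °C. ADP formed is detected with Transcreener HTRF reagents after 30 min at room temperature.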
A-T KAP1 phos = qHTS Assay for Identifying a Potential Treatment of Ataxia-Telangiectasia. 0.19% of 320,000 active. F2112 A-T fibroblasts, KAP-1 phosphorylation AlphaLISA; neocarzinostatin DNA damage 30 min before lysis. Potency, µM (highest dose often 57.5 µM), actives largely listed as activators; further: nearly all actives have a fitted effect of over 45% in size
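hTERT-immortalized A-T patient fibroblasts (F2112), 500 cells/well in OPTI-MEM, 1% FBS, got compounds for 60 min, then NCS for 30 min at 37C. Lysates were then assayed for phospho-KAP-1 by AlphaLISA (anti-pKAP1 donor, anti-KAP1 acceptor beads), 6 hr at 25C.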
TCR activator = Activators of T cell receptors: qHTS campaign; 330,000 tested, under 10 active; AID 504894, 2011; Potency, µM (top dose mostly 9.22 µM), hits mostly activators; primary human leukocytes, anti-CD3, IL-2 HTRF, 48 h
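Human primary leukocytes + a-CD3 beads + cpd, 48 hr; IL-2 in supernatant by HTRF (ex 320nm / em 665nm). No co-stimulatory signal supplied.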
A549 tox-1 = Nrf2 qHTS screen for inhibitors: counterscreen for cytotoxicity; 0.16% of 390,000 active; AID 504648, 2011; Potency, µM (doses to about 46 µM), actives largely listed as inhibitors; A549 ARE-Fluc cells, CellTiter-Fluor viability, 18-24 h
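Cytotoxicity counterscreen: CellTiter-Fluor fluorescence was measured in A549 ARE_Fluc cells after 18-24 h of compound exposure in a concentration series. The subsequent BugLite luminescent read reports ARE-luciferase activity.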
Nrf2 block = Nrf2 qHTS screen for inhibitors; A549 ARE-Fluc reporter, luciferase luminescence, 18-24 h; Potency, µM (series often up to 46 µM), usual class: inhibitors; 2.1% of 360,000 active; further: nearly all actives have a fitted effect of over 60% in size
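Cells were seeded and rested 2 h, then exposed to compounds for 18-24 h. CellTiter-Fluor was read first as a viability measure. BugLite was added 15 min before the final luminescent read of ARE-luciferase activity in A549 cells.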
Nrf2 activator = qHTS of Nrf2 Activators | AREc32 ARE-luciferase reporter (MCF7-derived line), luminescence, 24 h | Potency, µM (titrated, usually from 46.1 µM), most hits filed as activators | 0.31% of 410,000 active | AID 624171, 2012; further: nearly all actives have a fitted effect of over 65% in size
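ARE-driven firefly luciferase activity in AREc32 cells measured after a 24 hr compound exposure at 37 deg C, using Steady-Glo reagent and a 30 min room-temperature hold.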
FLuc counter 3 = Nrf2 qHTS screen for inhibitors: Purified Fluc Biochemical Counterscreen for Hit Validation. shares compounds with Nrf2 block. purified firefly luciferase, luminescence inhibition. Potency, µM (titrated, usually from 57.5 µM), most hits filed as inhibitors. 4% of 1,400 active; further: nearly all actives have a fitted effect of over 65% in size
Target sequence (P08659 whole entry, looked up): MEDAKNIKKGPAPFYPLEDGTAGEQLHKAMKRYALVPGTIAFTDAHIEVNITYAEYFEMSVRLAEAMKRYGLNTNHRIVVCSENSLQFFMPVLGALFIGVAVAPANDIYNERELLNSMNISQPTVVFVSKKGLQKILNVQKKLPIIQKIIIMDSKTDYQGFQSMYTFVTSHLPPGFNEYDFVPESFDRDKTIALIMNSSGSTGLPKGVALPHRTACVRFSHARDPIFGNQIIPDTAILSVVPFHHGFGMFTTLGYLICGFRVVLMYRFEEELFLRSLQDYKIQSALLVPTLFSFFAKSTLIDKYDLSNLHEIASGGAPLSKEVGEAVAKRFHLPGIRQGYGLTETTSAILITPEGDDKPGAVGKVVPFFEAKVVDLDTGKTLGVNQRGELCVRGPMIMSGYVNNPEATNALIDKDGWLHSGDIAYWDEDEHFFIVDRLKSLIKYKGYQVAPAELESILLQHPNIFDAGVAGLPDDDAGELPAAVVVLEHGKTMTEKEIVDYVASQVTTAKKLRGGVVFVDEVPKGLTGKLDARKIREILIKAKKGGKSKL
A549 tox-2 = Nrf2 qHTS screen for inhibitors: A549 ARE-Fluc Cytotoxicity Counterscreen for Hit Validation; shares compounds with Nrf2 block; A549 ARE-Fluc cells, cytotoxicity counterscreen; Potency, µM (top dose mostly 46.1 µM), usual class: inhibitors; 2% of 1,400 active;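 further: cells exposed to compounds for 18 to 24 hours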
ARE-Fluc inh = Nrf2 qHTS screen for inhibitors: Nrf2 A549 ARE-Fluc Confirmation Assay for Hit Validation | A549 ARE-firefly luciferase reporter, luminescence | Potency, µM (series often up to 46.1 µM), usual class: inhibitors | AID 720524, 2013 | 74% of 1,400 active | shares compounds with Nrf2 block; further: nearly all actives have a fitted effect of over 65% in size
Large screens that a line does not name were inactive (follow-up assays come after a bar, where shown); ! = not active in a repeat. An excerpt weighted towards active compounds, which were near 2.6% of everything screened. Unless noted, the call rests on the fitted dose curve; in most records, active means well fitted curve in the direction sought with a large enough effect; inconclusive means small, poorly fitted or top-dose-only effect, or another doubt; inactive means no such curve, though single readings can be large; an effect the other way counts as inactive or inconclusive.

Cc1ccc(C(=O)n2nc(-c3ccco3)nc2N)cc1	Nrf2 block inconclusive
CCCCOc1cc(C(=O)NCCN(CC)CC)c2ccccc2n1	Nrf2 block 9.2µM! | FLuc counter 3 inactive | A549 tox-2 inactive | ARE-Fluc inh 6.51µM
COc1ccc(-c2cnc(SCC(=O)Nc3ccc4c(c3)OCO4)n2Cc2ccco2)cc1	Nrf2 block inconclusive (no result: A-T KAP1 phos)
COc1cc(OC)c(C(=O)/C=C/c2ccc(OCc3ccccc3)c(OC)c2)c(OC)c1	Nrf2 block inconclusive, Nrf2 activator inconclusive
COc1ccc(C2C3C=CCC(c4cccc(-c5ccc(C)cc5)c4)C3C(=O)N2Cc2ccccc2)cc1Cl (stereo not given)	none
Cn1c(=O)c2c(nc(NCc3ccccc3)n2Cc2ccc(F)cc2)n(C)c1=O	none (no result: CCT chaperon mod, A549 tox-1, Nrf2 block, Nrf2 activator)
Cn1c2ccccc2c(=O)c2cc(C#CC3(O)CCCCC3)ccc21	Nrf2 block inconclusive
O=C(NCc1ccc2c(c1)OCO2)c1ccc2c(=O)n(C3CCCC3)c(=O)[nH]c2c1	A549 tox-1 inconclusive, Nrf2 block 8.2µM | FLuc counter 3 inactive | A549 tox-2 inactive | ARE-Fluc inh 0.231µM
COc1ccc(CCN(C)C(=O)c2cccc(S(=O)(=O)N3CCN(c4ccc(F)cc4)CC3)c2)cc1OC	Nrf2 block 7.31µM (no result: A-T KAP1 phos) | FLuc counter 3 inactive | A549 tox-2 inactive | ARE-Fluc inh 5.17µM
CC(C)C(=O)Nc1cccc(-c2nc3ncccc3o2)c1	none
CC(C)=CCC/C(C)=C/CC/C(C)=C/COc1ccc2ccc(=O)oc2c1	none
C=CCn1c(O)c(N=NC(=S)Nc2ccccc2F)c2cc(S(=O)(=O)N3CCOCC3)ccc21	A549 tox-1 inconclusive, Nrf2 block 5.8µM | FLuc counter 3 inactive | A549 tox-2 inactive
CCN(CC)S(=O)(=O)c1cc(NC(=O)CNc2cccc(S(=O)(=O)N3CCOCC3)c2)ccc1C	Nrf2 block 0.581µM | FLuc counter 3 inactive | A549 tox-2 inactive | ARE-Fluc inh 3.66µM
C=C1C[C@H]2[C@@H]3C=C(C)C4=CC(=O)CC[C@]4(C)[C@H]3CC[C@]2(C)[C@@]1(OC(C)=O)C(C)=O	Nrf2 block inconclusive | FLuc counter 3 inactive | A549 tox-2 inactive | ARE-Fluc inh 0.164µM
CCC(C)N1CCC2(CC1)N=c1c(c3c4c5c(C)c(O)c3c(O)c1=NC(=O)C(C)=CC=C[C@H](C)[C@H](O)[C@@H](C)[C@@H](O)[C@@H](C)[C@H](OC(C)=O)[C@H](C)[C@@H](OC)C=CO[C@@](C)(O5)C4=O)N2 (stereo not given in full)	A549 tox-1 inconclusive, Nrf2 block 8.2µM | FLuc counter 3 inactive | A549 tox-2 inconclusive | ARE-Fluc inh inconclusive
CC(=O)c1sc2c(c1OC(=O)c1ccc(Cl)cc1Cl)c(=O)n(-c1ccccc1)c(=S)n2-c1ccccc1	A549 tox-1 inconclusive, Nrf2 block 3.26µM | FLuc counter 3 inactive | A549 tox-2 inconclusive
Cc1cccc(NC(=O)Cn2cc(C(=O)C3CCCCC3)c3ccccc32)c1C	Nrf2 block 5.8µM (no result: CCT chaperon mod, A-T KAP1 phos, TCR activator) | FLuc counter 3 inactive | A549 tox-2 inactive | ARE-Fluc inh 5.8µM
CSCCC(NC(=O)CCC(=O)OCC(=O)[C@@]1(O)CCC2[C@@H]3CCC4=CC(=O)C=C[C@]4(C)C3[C@@H](O)C[C@@]21C)C(=O)O (stereo not given in full)	Nrf2 block 0.206µM | FLuc counter 3 inactive | A549 tox-2 inactive | ARE-Fluc inh 0.058µM
COCCC(=O)N1CCC(Oc2ccc(C(=O)NCc3nccn3C)cc2)CC1	none
COc1cc(/C=C2\SC(=O)N(Cc3ccc(F)cc3)C2=O)cc([N+](=O)[O-])c1O	A549 tox-1 inconclusive, Nrf2 block inconclusive
Cc1ccc(-c2cc(C(=O)OC3CCOC3=O)c3ccccc3n2)c(C)c1 (stereo not given)	none
Cn1c(=O)c2sccc2n2c(CCCC(=O)NC3CCCCC3)nnc12	Nrf2 block inconclusive (no result: CCT chaperon mod, A-T KAP1 phos, TCR activator)
CCCOc1ccc(-c2nc(SC)[nH]c(=O)c2C#N)cc1OC	Nrf2 block inconclusive (no result: CCT chaperon mod, A-T KAP1 phos, TCR activator)
COc1cc2c(cc1OC)CN(C(=O)c1cc(COc3ccccc3SC)on1)CC2	none (no result: A-T KAP1 phos, TCR activator, A549 tox-1, Nrf2 block)
CN(CCOc1ccc(Cl)cc1)C(=O)c1cccc(S(=O)(=O)N2CCN(c3ccc(F)cc3)CC2)c1	Nrf2 block 4.11µM (no result: A-T KAP1 phos) | FLuc counter 3 inactive | A549 tox-2 inactive | ARE-Fluc inh 4.11µM
O=C1NC2CCCCC2C(=O)N1OS(=O)(=O)c1ccccc1 (stereo not given)	none (no result: A-T KAP1 phos)
Cc1ccc(S(=O)(=O)N2CCC(n3c(C)nc4cccnc43)CC2)c(C)c1	Nrf2 block 9.2µM (not shown: CCT chaperon mod, A-T KAP1 phos, TCR activator) | FLuc counter 3 inactive | A549 tox-2 inactive
Cc1ccc(NC(=O)CSc2nn(-c3ccccc3)c(=S)s2)cc1S(=O)(=O)N(C)C	A549 tox-1 inconclusive, Nrf2 block 5.8µM | FLuc counter 3 inactive | A549 tox-2 inactive | ARE-Fluc inh 7.31µM
COc1ccc(NC(C)C(=O)N/N=C/c2ccccc2OCc2cccc(Br)c2)cc1 (stereo not given)	Nrf2 block inconclusive
CN(C(=O)c1cc2c(=O)n3ccccc3nc2n1C)c1ccccc1	none (no result: CCT chaperon mod, A-T KAP1 phos, TCR activator)
CC1=C(C(=O)Nc2ccccc2)C(c2ccc(Br)cc2)n2nc(CCCO)nc2N1 (stereo not given)	none (no result: CCT chaperon mod, A-T KAP1 phos, TCR activator)
CC(C)CN(C(=O)COC(=O)C12CC3CC(CC(O)(C3)C1)C2)c1c(N)n(Cc2ccccc2)c(=O)[nH]c1=O	none (no result: A-T KAP1 phos, TCR activator, A549 tox-1, Nrf2 block)
C[C@]12C=CC(=O)C=C1CC[C@@H]1C2C(O)C[C@@]2(C)C1CC[C@]2(O)C(=O)COC(=O)CCC(=O)NC(CC(=O)O)C(=O)O (stereo not given in full)	Nrf2 block 0.103µM | FLuc counter 3 inactive | A549 tox-2 inactive | ARE-Fluc inh 0.259µM
O=C(c1cccc(S(=O)(=O)N2CCN(c3ccc(F)cc3)CC2)c1)N1CCCC(C(F)(F)F)C1 (stereo not given)	Nrf2 block 4.61µM | FLuc counter 3 inactive | A549 tox-2 inactive | ARE-Fluc inh 5.17µM
O=C1COc2ccccc2C(c2nc3ccccc3[nH]2)N1C1CC1 (stereo not given)	none (no result: A-T KAP1 phos, TCR activator, A549 tox-1, Nrf2 block)
CCN(C[C@H]1N[C@@](C)(C(=O)OC)[C@H]2C(=O)N(Cc3ccccc3)C(=O)[C@@H]12)C(=O)C1CCCCC1	A-T KAP1 phos inconclusive, Nrf2 block inconclusive
